Experimental data from PubChem BioAssay (NCATS).
Results filed as inconclusive are left out. Activity calls are given as the source filed them. Unless noted, calls follow the shape of the dose curve; as a rule, active = well fitted curve in the direction sought with a large enough effect; inconclusive = small, poorly fitted or top-dose-only effect, or another doubt; inactive = no such curve, though single readings can be large; an effect the other way counts as inactive or inconclusive.

What was measured:
[1] = Cell Viability - BJ (AID 421; calls by dose curve;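 also: potency is read from the fitted curve at half-maximal effect; cells exposed to compound for 40 hours at 37 °C before readout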); details: BJ fibroblast viability, qHTS
In short: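 Luminescent ATP signal (CellTiter-Glo, 20 min at room temperature) served as the read-out of viable BJ cells after 40 hours of compound treatment. Responses were scaled between DMSO and 100 uM tamoxifen, and AC50 values were obtained by Hill modeling.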

[2] = Cell Viability - Jurkat (AID 426;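 active = dose-dependent loss of cell ATP signal giving a full or clear fitted curve, ranked by lower potency value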;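 also: potency is read from the fitted curve at half-maximal effect; cells exposed to compound for 40 hours at 37 °C before ATP read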); details: qHTS
In short: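 Luminescent ATP read-out (CellTiter-Glo, 20 min at room temperature) after 40 hr compound exposure at 37 °C of Jurkat E6-1 cells, 5000/well. Decreased ATP taken as cytotoxicity; AC50 from standard Hill equation.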

[3] = Cell Viability - HepG2 (AID 433; calls by dose curve;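 also: potency is read from the fitted curve at half-maximal effect; potency for ATP loss meaning cytotoxicity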); details: qHTS
In short: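 Cytotoxicity is scored as loss of intracellular ATP in HepG2 cells exposed to compounds for 40 h. Concentration-response curves, normalized to DMSO and 100 uM tamoxifen, give AC50 values.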

[4] = Cell Viability - MRC5 (AID 434; calls by dose curve;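 also: potency is read from the fitted curve at half-maximal effect; cells exposed to compound for 40 hours at 37 °C; potency reflects cytotoxicity seen as loss of intracellular ATP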); details: MRC5 lung fibroblast viability, qHTS
In short: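 Decrease in intracellular ATP, quantified by luciferase light output, reflects compound toxicity toward MRC5 cells exposed for 40 hr in complete culture medium. Concentration-response curves, scaled between DMSO and 100 uM tamoxifen, gave AC50 values.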

[5] = Cell Viability - SK-N-SH (AID 435; calls by dose curve; also: potency is read from the fitted curve at half-maximal effect); details: SK-N-SH neuroblastoma cell viability qHTS
In short: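 Cells seeded at 1500 per well and incubated 5 hr at 37 °C. Compound added, then 40 hr at 37 °C. CellTiter-Glo added, 20 min at room temperature, luminescence read.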

[6] = Cell Viability - N2a (AID 540); details: N2a mouse neuroblastoma cell viability; at 92.2 µM (top of the series);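 also: plate controls were DMSO alone for no effect and tamoxifen control for full effect; nearly all actives have a fitted effect of over 45% in size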
In short: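 N2a mouse neuroblastoma, 1500 cells/well, 5 hr settle; compound 40 hr, 37 °C; CellTiter-Glo 20 min RT; luminescence; Hill-fit AC50.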

[7] = Cell Viability - NIH 3T3 (AID 541); details: NIH 3T3 cell viability, qHTS; at 92.2 µM (top of the series);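 also: plate controls were DMSO alone for no effect and tamoxifen positive control for full effect; nearly all actives have a fitted effect of over 25% in size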
In short: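 qHTS format; 40 hr compound exposure, 37 °C; CellTiter-Glo luminescence (cellular ATP) read-out after 20 min at RT. Decrease in ATP = cytotoxicity; AC50 from standard Hill fit.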

[8] = Cell Viability - HUV-EC-C (AID 542); details: HUV-EC-C endothelial cell viability, qHTS; also: potency is read from the fitted curve at half-maximal effect; nearly all actives have a fitted effect of over 35% in size
In short: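 Luminescent ATP read-out (CellTiter-Glo, 20 min room temperature) after 40 hr compound treatment of HUV-EC-C cells at 37 °C. Concentration-response data fitted with the standard Hill equation to give AC50; tamoxifen and doxorubicin served as positive controls.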

[9] = Cell Viability - H-4-II-E (AID 543); details: H-4-II-E rat hepatoma viability; also: potency is read from the fitted curve at half-maximal effect; nearly all actives have a fitted effect of over 35% in size
In short: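 qHTS, rat hepatoma H-4-II-E, 1500 cells/well; 40 hr compound exposure, 37 °C; CellTiter-Glo ATP luminescence after 20 min RT; AC50 by standard Hill fit.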

[10] = Cell Viability - SH-SY5Y (AID 544); details: SH-SY5Y neuroblastoma cell viability; also: potency is read from the fitted curve at half-maximal effect; nearly all actives have a fitted effect of over 55% in size
In short: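 SH-SY5Y, 1500 cells/well, 5 hr pre-incubation 37 °C; cpd 40 hr 37 °C; CellTiter-Glo 20 min RT; luminescence (ATP) read. qHTS concentration-response, Hill fit → AC50. Tamoxifen, doxorubicin as positive controls.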

[11] = Cell Viability - Renal Proximal Tubule (AID 545); details: renal proximal tubule cells viability, primary cells of rat origin; at 91.7 µM (top of the series);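 also: 0% = DMSO only and -100% = 100 µM tamoxifen; nearly all actives have a fitted effect of over 40% in size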
In short: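 Cytotoxicity is scored as a concentration-dependent drop in cellular ATP in primary rat renal proximal tubule cells exposed for 40 hr. AC50 derives from Hill modelling.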

[12] = Cell Viability - Mesenchymal (AID 546); details: mesenchymal cells viability, qHTS;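 also: potency is read from the fitted curve at half-maximal effect; cells exposed to compound for 40 hours before reading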
In short: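 In this qHTS cytotoxicity format, glomerulus-derived human mesenchymal kidney cells received compound for 40 hr, then luciferase-based ATP quantitation. Concentration-response data were fitted with the Hill equation.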

[13] = Cellular Toxicity (caspase-3) HepG2 (AID 654);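 also: cells exposed to compound for 16 hours before reading; 0% = DMSO alone and 100% = caspase signal from 100 µM tamoxifen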
In short: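 Luminescent Caspase-Glo 3/7 readout after 16 hr compound exposure of human hepatocellular carcinoma HepG2 cells at 37 °C; qHTS concentration-response, normalized DMSO = 0%, 100 uM tamoxifen = 100%; AC50 by standard Hill equation.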

[14] = Cellular Toxicity (caspase-3) Jurkat (AID 655);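 also: cells exposed to compound for 16 h at 37 °C before reading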
In short: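 Caspase 3/7 activation is scored as increased luminescence in Jurkat cells cultured with compound for 16 hours in complete medium. AC50 values come from Hill fits of qHTS concentration-response data normalized to DMSO and 100 uM tamoxifen controls.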

[15] = Cellular Toxicity (caspase-3) HUV-EC-C (AID 656);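 also: 0% = DMSO basal and 100% = 100 µM tamoxifen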
In short: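 Read-out: luminescence proportional to caspase 3/7 activity, measured 20 min after adding Caspase-Glo 3/7 reagent. Cells (HUV-EC-C) had received compound for 16 hr at 37°C. Increases relative to DMSO and 100 uM tamoxifen gave concentration-response AC50 values.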

[16] = Cellular Toxicity (caspase-3) SHSY5Y (AID 657);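 also: cells exposed to compound for 16 hours at 37 °C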
In short: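 Cells plated and incubated 5 h at 37 °C, dosed over a concentration range, incubated 16 h, then given Caspase-Glo 3/7 reagent for 1 h at room temperature before luminescence reading. Staurosporine (10 uM) defined full stimulation.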

[17] = Cellular Toxicity (caspase-3) BJ (AID 658);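 also: 0% = DMSO basal and 100% = 10 µM staurosporine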
In short: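 Plated BJ cells (1000/well) rested 5 hr, received compound for 16 hr at 37 °C, then Caspase-Glo 3/7 reagent for 1 hr at room temperature before luminescence reading.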

[18] = Cellular Toxicity (caspase-3) MRC-5 (AID 659);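 also: 0% = DMSO basal and 100% = 10 µM staurosporine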
In short: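 Apoptosis readout in MRC-5 cells: luciferase light generated after caspase 3/7 cleaves a peptide-aminoluciferin substrate, measured post 16 hr compound incubation at 37 °C.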

[19] = Cellular Toxicity (caspase-3) Mesangial (AID 660);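 also: cells exposed to compound for 16 h before the caspase read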
In short: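 Luminescent Caspase-Glo 3/7 readout (aminoluciferin substrate cleavage, 20 min RT) after 16 h compound exposure at 37 °C of normal human mesangial cells. Signal increase normalized between DMSO basal and 100 uM tamoxifen; Hill-equation AC50.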

[20] = Cellular Toxicity (caspase-3) SK-N-SH (AID 661);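 also: 0% = DMSO basal and 100% = 10 µM staurosporine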
In short: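 Luminescent Caspase-Glo 3/7 read-out after 16 hr compound exposure of SK-N-SH neuroblastoma cells at 37 °C. Signal increase normalized to DMSO (basal) and 10 uM staurosporine (100%); AC50 from Hill equation fits of qHTS concentration-response data.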

[21] = Cellular Toxicity (caspase-3) H-4-II-E (AID 663);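 also: cells exposed to compound for 16 hr before readout; 0% = DMSO basal and 100% = 100 µM tamoxifen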
In short: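 Caspase 3/7 activation measured in H-4-II-E cells in complete culture medium after 16 hr treatment at 37 °C, using luciferase-coupled substrate readout; AC50 values come from Hill-equation fits of normalized concentration-response data.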

[22] = Cellular Toxicity (caspase-3) Hek293 (AID 664);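 also: cells exposed to compound for 16 h at 37 °C before readout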
In short: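 Luminescent Caspase-Glo 3/7 readout (aminoluciferin release) in HEK293 cells after 16 h compound treatment, 37 °C. Normalization: DMSO = basal, 100 uM tamoxifen = 100% stimulation. Concentration-response fitted with standard Hill equation for AC50.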

[23] = Cellular Toxicity (caspase-3) N2a (AID 665);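 also: compound exposure lasted 16 h at 37 °C before readout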
In short: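 Luminescent Caspase-Glo 3/7 readout in N2a mouse neuroblastoma cells after 16 h compound exposure at 37 °C. Signal scaled to DMSO (basal) and 10 uM staurosporine (100%). Concentration-response fitted with Hill equation for AC50.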

[24] = Cellular Toxicity (caspase-3) NIH 3T3 (AID 666);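 also: 0% = DMSO basal and 100% = 100 µM tamoxifen stimulation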
In short: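 NIH 3T3, 1000 cells/well, 5 hr settle then 16 hr compound at 37°C; Caspase-Glo 3/7, 20 min RT, luminescence. DMSO = basal, 100 uM tamoxifen = 100%. Hill-equation AC50, qHTS.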

[25] = Cell Viability - LYMP2-001 (AID 921); details: LYMP2-001 lymphoblastoid cell viability; also: potency is read from the fitted curve at half-maximal effect; nearly all actives have a fitted effect of over 70% in size
In short: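 qHTS, 1536-well; lymphoblastoid cells, 24 hr compound, 37 C; ATP by CellTiter-Glo, 30 min RT; luminescence; Hill-fit AC50.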

[26] = MultiTox-Fluor Cytotoxicity Assay - LYMP1-001 - Dead Cells (AID 946);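 also: 0% = DMSO and 100% = tetraoctylammonium bromide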
In short: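 AC50 from Hill fit of concentration-response; data normalized to DMSO (basal) and 15 uM tetraoctylammonium bromide (100%). LYMP1-001 lymphoblastoid cells, 2500/well, 16 hr compound at 37 C; dead-cell protease fluorescence, Ex/Em 485/520.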

[27] = Cell Viability - LYMP1-002 - Assay at 16 hr (AID 948); details: LYMP1-002 lymphoblastoid cell viability; also: potency is read from the fitted curve at half-maximal effect
In short: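 Acute cytotoxicity is scored as a concentration-dependent fall in intracellular ATP in a human lymphoblastoid line (LYMP1-002) after 16 hr compound exposure at 37 C, measured by luciferase luminescence.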

[28] = MultiTox-Fluor Cytotoxicity Assay - LYMP1-002 - Dead Cells (AID 960);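 also: 0% = DMSO and 100% = tetraoctylammonium bromide; nearly all actives have a fitted effect of over 60% in size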
In short: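 Readout: fluorescence at 485/520 from cell-impermeant bis-AAF-R110 cleaved by proteases leaking from damaged cells. LYMP1-002 lymphoblastoid line, 16 hr compound treatment at 37 C, concentration-response in qHTS format; Hill-equation AC50 values.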

[29] = MultiTox-Fluor Cytotoxicity Assay - LYMP1-003 - Dead Cells (AID 961);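 also: 0% = DMSO and 100% = tetraoctylammonium bromide; nearly all actives have a fitted effect of over 70% in size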
In short: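 Human lymphoblastoid LYMP1-003 cells (2500/well) were treated with compounds for 16 hr at 37 C in complete medium. Dead-cell protease release was read by bis-AAF-R110 fluorescence (Ex/Em 485/520). AC50 came from Hill fits, normalized to DMSO and 15 uM tetraoctylammonium bromide.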

[30] = MultiTox-Fluor Cytotoxicity Assay - LYMP1-003 - Live Cells (AID 962); details: LYMP1-003 lymphoblastoid cells, MultiTox-Fluor live-cell protease fluorescence;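 also: potency is read from the fitted curve at half-maximal effect; cells exposed to compound for 16 hours at 37 °C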
In short: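 Readout: live-cell fluorescence (Ex/Em=405/510) from GF-AFC cleavage after 60 min MultiTox-Fluor reagent at room temperature. Lymphoblastoid LYMP1-003 cells, 16 hr compound treatment, 37 C. Concentration-response fitted to standard Hill equation for AC50.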

[31] = Cell Viability - LYMP1-003 - Assay at 24 hr (AID 963); details: LYMP1-003 lymphoblastoid cell viability; also: potency is read from the fitted curve at half-maximal effect
In short: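 CellTiter-Glo luminescence (intracellular ATP) read after 24 hr, 37 C compound exposure of 2500 LYMP1-003 human lymphoblastoid cells/well in complete medium; qHTS concentration series; AC50 via standard Hill equation.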

[32] = Cell Viability - LYMP1-003 - Assay at 40 hr (AID 964); details: LYMP1-003 lymphoblastoid viability; also: potency is read from the fitted curve at half-maximal effect; nearly all actives have a fitted effect of over 60% in size
In short: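 LYMP1-003 lymphoblastoid cells, 2500/well; 5 hr preincubation, 40 hr compound exposure, 37 C; CellTiter-Glo 30 min RT; luminescence; Hill-fit AC50. Positive control tetraoctylammonium bromide.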

[33] = Cell Viability - LYMP2-003 (AID 965); details: LYMP2-003 lymphoblastoid cell viability;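 also: potency is read from the fitted curve at half-maximal effect; cells exposed to compounds for 24 h before reading; nearly all actives have a fitted effect of over 50% in size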
In short: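 Acute cytotoxicity is scored as a concentration-dependent drop in intracellular ATP, measured by luciferase luminescence in human lymphoblastoid cells treated for 24 hours at 37 C. AC50 values derive from Hill-equation modelling.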

[34] = Cell Viability - LYMP2-004 (AID 966); details: LYMP2-004 lymphoblastoid cell viability, qHTS; also: potency is read from the fitted curve at half-maximal effect; nearly all actives have a fitted effect of over 65% in size
In short: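 Luminescent ATP read-out (CellTiter-Glo, 30 min RT) after 24 hr compound exposure at 37 C; 2500 lymphoblastoid cells/well, complete medium. Decrease in ATP = cytotoxicity; AC50 from standard Hill model.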

[35] = Cell Viability - LYMP2-005 (AID 967); details: LYMP2-005 lymphoblastoid cell viability; also: potency is read from the fitted curve at half-maximal effect
In short: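 qHTS viability screen in LYMP2-005 cells: 24 h at 37 C with compound, ATP luminescence via CellTiter-Glo, AC50 from Hill curves.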

[36] = Cell Viability - LYMP2-009 (AID 968); details: LYMP2-009 lymphoblastoid cell viability; also: potency is read from the fitted curve at half-maximal effect; nearly all actives have a fitted effect of over 55% in size
[37] = Cell Viability - LYMP2-011 (AID 969); details: LYMP2-011 lymphoblastoid cells viability;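 also: potency is read from the fitted curve at half-maximal effect; cells exposed to compound for 24 hours; nearly all actives have a fitted effect of over 60% in size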
In short: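 Luminescent ATP read-out (CellTiter-Glo, 30 min RT) after 24 hr compound exposure at 37 C in human lymphoblastoid cells, 2500 cells/well. Decreasing ATP indicates cytotoxicity; AC50 from standard Hill fit.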

[38] = Cell Viability - LYMP2-013 (AID 970); details: LYMP2-013 lymphoblastoid cells viability; also: potency is read from the fitted curve at half-maximal effect; nearly all actives have a fitted effect of over 55% in size
In short: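 CellTiter-Glo luminescence (cellular ATP) read after 30 min at RT. Cells: human lymphoblastoid line, 2500/well, 24 hr compound exposure at 37 C. Tetraoctylammonium bromide positive control; AC50 via standard Hill fit of qHTS titrations.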

[39] = Cell Viability - LYMP2-015 (AID 971); details: LYMP2-015 lymphoblastoid cell viability; also: potency is read from the fitted curve at half-maximal effect; nearly all actives have a fitted effect of over 55% in size
In short: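 qHTS cytotoxicity: 2500 cells/well, 5 hr 37 C, compound 24 hr 37 C, CellTiter-Glo 30 min RT, luminescence. Loss of ATP = toxicity; AC50 via standard Hill fit.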

O=C1c2c(O)ccc([N+](=O)[O-])c2C(=O)c2c([N+](=O)[O-])ccc(O)c21
active: Potency [1] 28.5 µM | Potency [2] 25.8 µM | Potency [3] 27.4 µM | Potency [4] 30.1 µM | Potency [5] 28.8 µM | activity change, negative = cytotoxicity [6] -111% | activity change, negative = cytotoxicity [7] -139% | Potency [8] 31.6 µM | Potency [9] 31.6 µM | Potency [10] 25.1 µM | activity change, negative = cytotoxicity [11] -107% | Potency [12] 31.6 µM | Potency [25] 50.1 µM | Potency [27] 39.8 µM | Potency [30] 50.1 µM | Potency [31] 39.8 µM | Potency [32] 39.8 µM | Potency [33] 31.6 µM | Potency [34] 31.6 µM | Potency [35] 39.8 µM | Potency [36] 31.6 µM | Potency [37] 39.8 µM | Potency [38] 50.1 µM | Potency [39] 31.6 µM
inactive: outcome [13] | outcome [14] | outcome [15] | outcome [16] | outcome [17] | outcome [18] | outcome [19] | outcome [20] | outcome [21] | outcome [22] | outcome [23] | outcome [24] | outcome [26] | outcome [28] | outcome [29]
